The campaign covered roughly 68,000 compounds. About 2,700 (4%) showed an effect of 50% or more. This excerpt belongs to a sample that is enriched for strong results.
Test system: Plasmodium berghei
Assay: Screen against P. berghei liver stage (PbLuc), transformed with Luciferase, at 2uM
Assay type: functional, HepG2
Details: tested at 2 uM

Compound | INHIBITION [%]
CCOCC1CN(c2ccc(C)nn2)Cc2cnn(CC)c21 (stereo not drawn) | -3.65
CCCS(=O)(=O)NC(=O)c1ccc(-n2nc(C)cc2C)cc1 | 59.04
COCCn1cnc(-c2nc(C(=O)N3CCOCC3)c3ccccn23)c1 | 11.37
CN1CCCN(C[C@@H]2CN(c3nc(C(N)=O)cs3)C[C@@H]2CO)CC1 | 19.56
Cc1csc(N2CCN(C(=O)c3c(C)oc(C)c3C)CC2)n1 | 58.52
N#Cc1csc(CNCCOc2ccc(Cl)cn2)c1 | 10.91
O=C(NC1CCCCC1)NC1CCCc2c1cnn2CCO (stereo not drawn) | -39.36
Cc1ccc(NS(=O)(=O)c2cc3c(c(C(=O)O)c2)OCCO3)c(F)c1 | 57.95
CC(=O)N[C@@H]1CN(C(=O)c2cc(C)oc2C)C[C@H]1c1ccc(C)o1 | -29.82
O=C(NCC1(CO)CC1)c1ccccc1C(F)(F)F | -41.99
COCC(=O)N1CCCC2(CCN(c3ccsc3)C2=O)C1 (stereo not drawn) | -68.7
CC(C)(C)c1n[nH]cc1CNC1CCC(O)CC1 (stereo not drawn) | -57.67
OCC1CCCCN1Cc1cc(O)c2cccc(F)c2n1 (stereo not drawn) | 24.36
Cc1nc(CN(C)C2CCCN(c3cccnn3)C2)oc1C (stereo not drawn) | -6.71
CN1CCC2(COCCN(Cc3cccc(C#N)c3)C2)C1 (stereo not drawn) | 16.03
COC(=O)c1cc(C(=O)N2CCC(C)CC2)n(-c2ccccc2)n1 | 35.23
Cn1ncc2c1NC(=O)CC2c1ccccc1Cl (stereo not drawn) | 33.16
O=C(c1cccc(Oc2ccccc2)c1)N1CCCC(O)(CO)CC1 (stereo not drawn) | 53.66
CN1CCN(CC(NCc2ccc(F)cc2)c2ccccc2)CC1 (stereo not drawn) | 58.29
CN(C1CCN(c2ccccn2)CC1)S(=O)(=O)c1cccc(F)c1 | 15.38
CCOc1cc(CNC(=O)c2cnn(CC)c2C(F)(F)F)ccn1 | -61.54

Compound | INHIBITION [%]
Cn1c(N)nnc1SCc1cc(Br)ccc1Cl | 55.36
CN(C)CCNC(=O)c1ccc(S(=O)(=O)N[C@@H]2CCNC2)cc1 | 8.31
Cc1nccn1C1CCCN(C(=O)c2cc3ccccc3[nH]2)C1 (stereo not drawn) | -43.41
CN(CCCc1ccccc1)C(=O)c1cn2c(n1)CNCC2 | -12.28
COc1cc2c(cc1-c1nc3c(cnn3C(C)C3CC3)[nH]1)OCO2 (stereo not drawn) | 67.28
CCCOc1ccccc1CN[C@@H]1CCC[C@H]1Cc1cc(C)no1 | 3.28
CC(C(=O)NCc1ccnc(OC2CCCC2)c1)n1cncn1 (stereo not drawn) | -5.34
CS(=O)(=O)N1CCOCC2(CN(Cc3ccc(F)cc3)CCO2)C1 (stereo not drawn) | -64.46
CSCC(C)(O)CNS(=O)(=O)c1ccc(F)cc1 (stereo not drawn) | -40
FC(F)(F)c1nc(NC2CCc3ncnn3C2)c2ccccc2n1 (stereo not drawn) | -8.8
c1ncn(CC2CCCN(Cc3noc(C4CC4)n3)C2)n1 (stereo not drawn) | 29.54
Fc1cnc(N2CCCC3(CCN(Cc4cccs4)C3)C2)nc1 (stereo not drawn) | 31.25
O=C(C1CCCN1Cc1nc(-c2ccco2)no1)N1CCSCC1 (stereo not drawn) | 58.05
NC(=O)CN1C(=O)CO[C@H]2CN(Cc3ccc(F)c(F)c3)C[C@H]21 | 27.65
O=C(NCc1nc[nH]n1)c1cc(COc2cccc(F)c2)[nH]n1 | 10.22
Cc1ccccc1CNC(=O)Cn1nc(-c2ccc(F)cc2)oc1=O | -25.13
CC[C@@H]1N(Cc2ccc(C)s2)CCC[C@]12CCC(=O)N2C | 20.42
O=c1ccc2c([nH]1)CCN(S(=O)(=O)c1ccc3c(c1)OCCO3)C2 | 14.45
CN(C)C(=O)c1cccnc1SCc1ccccc1Cl | 17.31
Cc1ccc2c(c1)CN(CC(=O)NCCc1ccc(F)cc1)CC(C)O2 (stereo not drawn) | -16.71
CCCc1noc(CNc2ccc(C(=O)N3CCCC3)cc2C)n1 | -11.2

Compound | INHIBITION [%]
Cc1ccc(-n2cc(C(=O)N3CCCC(n4cccn4)C3)nn2)cc1 (stereo not drawn) | 18.59
COCCCN1CC2(CCC1=O)CCN(Cc1cc(C)no1)CC2 | -7.23
CCN(CC)CCNC(=O)c1cnc(-c2ccccc2)nc1 | -16.21
CCc1c(C)nc2ccccc2c1N1CCC(O)CC1 | 60.13
CC(C)Oc1ncc(C(=O)N2CCC(NC(=O)C3CC3)CC2)cc1Cl | -58.69
Cc1nc(C2CCCNC2)cc(N2CCc3nc(N)sc3C2)n1 (stereo not drawn) | 17.41
CCn1nnc2c1C(COCCN(C)C)CN(S(=O)(=O)CC)C2 (stereo not drawn) | 29.19
Cc1ccc2[nH]c([C@H]3CCN(CC4CCCCC4)C3)nc2c1 | 63.89
CC(C)N1CCC2(CCCN(C(=O)c3cncn3C)C2)CC1 | 51.36
Nc1cc(N2CCCC(COc3ccc(F)cc3)C2)ncn1 (stereo not drawn) | 42.11
CCC(CC)C(=O)NCc1cn2cc(Br)ccc2n1 | -10.87
O=C(NCC1CC1)C1CCC2(CCN(C(=O)c3cccnc3)CC2)O1 (stereo not drawn) | 22.71
Cc1cc(C(=O)N2CCC3(CC2)c2nc[nH]c2CCN3CC(C)C)no1 | 37.63
COc1cc(C)cc(C(C(=O)O)N(C)Cc2ccon2)c1OC (stereo not drawn) | 76.6
Cc1ccc(NC(=O)c2ccc(=O)n(CC(=O)NC3CCCC3)n2)cc1 | 50.2
Cc1cnn(CC2CCCN2C(=O)c2cccc(CC#N)c2)c1 (stereo not drawn) | -17.11
Cc1cc(CNC2CCCN(Cc3noc(C4CC4)n3)C2)on1 (stereo not drawn) | 7.01
Nc1no[n+]([O-])c1C(=O)NCc1ccco1 | 84.12
O=C(Nc1cccc(CNCc2csc(Br)c2)c1)C1CC1 | -0.64
CC(C)n1c(C2CCCN(CC(=O)NC(N)=O)C2)nc2ccccc21 (stereo not drawn) | 0.31
Cc1noc([C@H]2COC[C@H]3CN(C(=O)Cc4ccc(F)cc4)C[C@H]32)n1 | 11.08

Source: ChEMBL document CHEMBL4513216, “Probing the Open Global Health Chemical Diversity Library for Multistage-Active Starting Points for Next-Generation Antimalarials” (ACS Infect Dis, 2020)
